# According to PubChem BioAssay AID2732 (Emory University Molecular Libraries Screening Center, 2010):
# “And” between values parts separate entries of the source, which are not always exact repeats. Equal values may be shown once. About 8,200 (3.7%) of roughly 220,000 compounds were called active. The full list was thinned out, with actives kept by preference. Unmarked numbers belong to inactive results.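 How the source made its calls: active means compounds that reduced the stress-induced luciferase reporter signal by more than about 70% of percent inhibition (limit read from the data); inactive means the rest.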
# Assay: inhibitors of CHOP promoter induction, primary screen, cell-based, unfolded protein response, luciferase reporter (AID 2732);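 further: 0% = tunicamycin plus vehicle and 100% = wells without tunicamycin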
# Settings: CHO-K1 CHOP-promoter luciferase, tunicamycin-induced, 15-18 h; at 10 µM; active compounds read high
row,SMILES,inhibition
1,CC(C)(C)c1ccc(C(=O)NCCn2c(N)c(C#N)c3nc4ccccc4nc32)cc1,86.5% (active)
2,COc1ccccc1N1CCN(C(=O)CSc2ncnc3c2cnn3-c2ccc(C)c(C)c2)CC1,-4.74%
3,COc1ccc(Nc2nc(NCc3ccco3)nc(N/N=C/c3ccccc3Cl)n2)cc1,-19.9%
4,CC(=O)c1c(C)[nH]c(C(=O)COC(=O)c2cccc(S(=O)(=O)N(C)c3ccccc3)c2)c1C,86.8% (active)
5,Fc1ccc(Nc2nnns2)cc1,3.88%
6,CCOC(=O)c1c(N)nn(C(=O)c2ccccc2)c1-c1ccccc1,72.5% (active)
7,Cn1nccc1NS(=O)(=O)c1ccc(F)cc1,-5.82%
8,Cc1ccc(-c2nnc(-c3ccc(NC(=O)c4cccs4)cc3)o2)cc1,89% (active)
9,O=C(O)COc1ccc(-c2nccc(-c3cccs3)n2)cc1,73.8% (active)
10,COc1ccc(CCN2C(=O)N(c3ccc(OC)cc3)C(=O)C2CC(=O)Nc2ccc(OC)cc2)cc1 (stereo not given),-32.7%
11,CCn1c2ccccc2c2cc(CC(N)=O)ccc21,17.4%
12,O=C(Nc1ccc(S(=O)(=O)Nc2nccs2)cc1)c1cccc(S(=O)(=O)N2CCOCC2)c1,-32.6%
13,CC(NC(=S)NNS(=O)(=O)c1ccc(C(C)(C)C)cc1)c1ccccc1 (stereo not given),51.7%
14,COc1c(O)cc2oc(-c3ccc(O)c(O)c3)cc(=O)c2c1O,-13.9%
15,CCc1ccccc1N1CN(Cc2ccco2)CNC1=S,-7.09%
16,CNC(=O)c1cccc2nc3ccccc3nc12,-2.58%
17,Cc1ccc(-c2cn3cc([N+](=O)[O-])ccc3n2)cc1,54.5%
18,Oc1ccc2ccccc2c1N=Nc1nccs1,-57.9%
19,CCOC(=O)c1c(C)nn(-c2ncccc2NC(=O)CCC(=O)O)c1C,15.2%
20,CN(C)S(=O)(=O)c1ccc(Cl)c(NC(=O)COC(=O)CC(NC(N)=O)c2ccc(Cl)cc2)c1 (stereo not given),-8.1%
21,O=C(c1ccccc1)c1ccc2nc(N3CCCCC3)c3nncn3c2c1,19.1%
22,CCn1c(=O)c2cc(C(=O)Nc3cccc(C(C)=O)c3)sc2c2ccccc21,-10.2%
23,O=C(Nc1nnc(SCc2ccc(Cl)cc2Cl)s1)C1COc2ccccc2O1 (stereo not given),71.3% (active)
24,Cc1nnc(N/N=C/c2cccs2)[nH]c1=O,10.9%

row,SMILES,inhibition
1,CCCNc1c(N)c(=O)c1=O,3.2%
2,COC(=O)c1cc(C(=O)OCC(=O)Nc2cc(C)on2)cc([N+](=O)[O-])c1,4.62%
3,O=c1[nH]nc(SCCS(=O)(=O)c2ccc(F)cc2)n1-c1ccccc1C(F)(F)F,10.5%
4,C/C(=N\OCC(=O)O)c1ccc(Cl)cc1,-4.7%
5,CCC(C)(C)c1ccc(OCC(=O)N(C)C)c(C(C)(C)CC)c1,85.7% (active)
6,Cc1cccc(NC(=O)c2sc3nc4c(c(-c5ccco5)c3c2N)CCC4)c1,34.4%
7,Fc1ccccc1/C=C1\CCCC2=C1Nc1ncnn1C2c1ccccc1F (stereo not given),108% (active)
8,NC1=NC(=O)C(Cc2cccc(Cl)c2Cl)S1 (stereo not given),-11.3%
9,Cn1nccc1NC(=O)Nc1ccc(OC(F)(F)F)cc1,0.64%
10,COc1ccc(C(=O)Nc2ccccc2C(=O)N/N=C/c2ccc(O)c(OC)c2)cc1,88.8% (active)
11,CC(C)C(c1nnnn1CCc1ccccc1)N1CCN(C(=O)c2ccco2)CC1 (stereo not given),-7.76%
12,CCN(c1ccccc1)S(=O)(=O)c1ccc(C(=O)Nc2nccs2)cc1,31.6%
13,Cc1cc(C)nc(SCc2cn3c(C)cc(C)nc3n2)n1,19.4%
14,CN(C)c1ccc(/C=N/N(Cc2ccccc2)c2ccccc2)cc1,1.37%
15,CCCn1c(C)cc(/C=C(\C#N)C(=O)OCC(=O)Nc2cc(OC)c(OC)c(OC)c2)c1C,9.36%
16,CCOC(=O)c1cc2cc(-c3c(C(=O)OCC)oc4cc(O)cc(O)c4c3=O)ccc2o1,105% (active)
17,CCOc1ccc2sc(NS(=O)(=O)c3ccc(N)cc3)nc2c1,5.24%
18,Cc1cccc(OCc2nnc(SCn3nnc4ccccc4c3=O)o2)c1,55.9%
19,CC(=O)c1ccc(NC(=O)Nc2ccc([N+](=O)[O-])cc2C)cc1,51.8%
20,O=C(Nc1cccc(C(F)(F)F)c1)c1cnccn1,-10.5%
21,Cc1ccc(S(=O)(=O)N(C)CC(=O)NC2CCCC2)cc1,36.5%
22,O=C(CCc1ccccc1)NNc1ccc(F)cc1,4.92%
23,Oc1cccc(C2c3[nH]c4ccccc4c3CCN2Cc2cnn(-c3ccccc3)c2)c1 (stereo not given),106% (active)
24,O=C(CSc1nnnn1-c1ccc(O)cc1)c1ccc(F)cc1,17%

row,SMILES,inhibition
1,Cc1ccc(Nc2ccc(C(N)=O)cc2[N+](=O)[O-])cc1,21.8%
2,CCOC(=O)C1=C(C)NC(C)=C(C(=O)OCC)C1c1ccccn1,-2.49%
3,CCCCc1nc(NCCN)c(C#N)c2c1CSC(C)(C)C2,101% (active)
4,O=C(NCC1CCCO1)c1cc(-c2ccccc2)nc2ccccc12 (stereo not given),1.14%
5,COc1ccc(/C=C2\N=C3CCCN3C2=O)cc1,-36.1%
6,NC(N)=Nc1nc2ccc(Br)cc2c(=O)[nH]1,74.1% (active)
7,CC(C)(C)NC(=O)Cn1nnc(-c2ccccc2Cl)n1,2.55%
8,CC(OC(=O)c1ccc(NS(=O)(=O)c2ccc3[nH]c(=O)[nH]c3c2)cc1)C(=O)Nc1cccc(Cl)c1Cl (stereo not given),-9.73%
9,CC12C(=O)N(c3ccccc3)C(=O)C1C(c1ccccc1)N1CCCN12 (stereo not given),7.95%
10,CN(C)S(=O)(=O)c1ccc(C(=O)NCC(C)(C)N2CCOCC2)cc1,-18.3%
11,Fc1ccc(N2CCN(Cc3cnc(Oc4ccc(Br)cc4)s3)CC2)cc1,21%
12,CCCn1c(C(O)c2ccc(OCC)cc2)nc2ccccc21 (stereo not given),19%
13,Cc1csc(/N=C/N(C)C)c1C#N,11.2%
14,O=C(c1ccc(F)cc1)n1c(=S)nc2ccccn21,20.7%
15,CC(=O)C1=C(C)NC2=C(C(=O)CC(C)(C)C2)C1C (stereo not given),23.4%
16,Cc1ccc2c(C)c(C(=O)N3CCC(N4CCC(C(=O)NC5CC5)CC4)CC3)oc2c1,25.5%
17,O=C(c1cccc2ccccc12)N1CCN(c2ccccc2F)CC1,91.4% (active)
18,CCOC(=O)C1C(c2ccc(OC)c(OC)c2)c2c([nH][nH]c2=O)CC1(C)O (stereo not given),3.71%
19,O=c1c(/C=N/O)coc2ccc(Cl)cc12,3.04%
20,CN1C(=O)/C(=C/c2ccc(C(=O)NC3CCCC3)cc2)Oc2ccccc21,101% (active)
21,S=C(NNC(=S)NC1CC2C=CC1C2)NC1CC2C=CC1C2 (stereo not given),9.31%
22,O=C(Cn1c[n+](CC(=O)c2ccc([N+](=O)[O-])cc2)cn1)c1ccc([N+](=O)[O-])cc1,-15.2% and -12.2%
23,Cc1ccc(O)c(NC(=S)NC(=O)COc2ccc(Br)cc2)c1,74.2% (active)
24,Cc1ccc(OCC(=O)Nc2nnc(-c3ccco3)s2)cc1,82.2% (active)

row,SMILES,inhibition
1,O=C(CC(=O)Nc1ccc(Cl)c(Cl)c1)N/N=C/c1ccc(O)cc1,23.4%
2,NC(=O)C1(N2CCCCC2)CCN(C(=S)Nc2ccc(Cl)cc2)CC1,8.9%
3,O=C(Nc1ccccc1Cl)c1ccc2nsnc2c1,-20.7%
4,Cc1cccc(OCCCC(=O)Nc2ccc(S(=O)(=O)N3CCCC3)cc2)c1,89% (active)
5,CC(C)(C)C(=O)c1cnc(Nc2ccccc2)s1,4%
6,CCOc1ccc(-c2n[nH]c(C)c2-c2ccccn2)c(O)c1,9.43%
7,S=c1[nH]nc(-c2cc(-c3ccsc3)n[nH]2)n1-c1ccccc1,0.59%
8,Cc1ccc(-n2c(SCC(=O)Nc3ccc4c(c3)OCO4)nnc2-c2ccoc2C)cc1,79.8% (active)
9,S=c1[nH]nc(-c2ccncc2)n1/N=C/c1ccccc1Cl,9.19%
10,COc1ccccc1OCC(=O)O/N=C(\N)c1ccccn1,-9.1%
11,O=C(Nc1nnc(SCc2c(Cl)cccc2Cl)s1)C1CCCO1 (stereo not given),18.8%
12,CC(=O)NC(Cc1ccccc1)C(=O)NC1CCN(c2ncccc2[N+](=O)[O-])CC1 (stereo not given),19.6%
13,Cc1cc(NCc2cccnc2)no1,3.98%
14,O=C(CSc1nc2ccccc2s1)Nc1ccc(C(=O)O)cc1,-1.84%
15,O=C(c1ccc(=O)oc1)N1CCC(C(O)(c2ccccc2)c2ccccc2)CC1,18.9%
16,Brc1ccc(-c2csc(N/N=C/c3ccc4c(c3)OCO4)n2)cc1,26.8%
17,CC1(C)CC2CC(C)(CN2c2ncnc3ccc(Br)cc23)C1 (stereo not given),70.5% (active)
18,Cc1ccc(NC(=S)NC(NC(=O)Cc2cccc3ccccc23)C(Cl)(Cl)Cl)cc1 (stereo not given),110% (active)
19,COC(=O)c1sccc1NC(=O)CC1C(=O)NCCN1C(=O)Nc1ccc(F)cc1F (stereo not given),12.3%
20,O=C(Nc1cccc([N+](=O)[O-])c1)Nc1ccc(Cl)cn1,2.82%
21,COc1cc(NC(=O)Nc2ccc(C)cc2)cc([N+](=O)[O-])c1,71.2% (active)
22,O=C(NCCc1ccccn1)c1cccnc1Oc1ccc(Cl)cc1,18.1%
23,CC(C)COC(=O)n1c(=O)oc2ccc(S(=O)(=O)N3CCCCC3)cc21,11.3%
